Data as given in PMC4336329 (PLoS ONE, 2015).
Screen size: about 310,000 compounds; about 14,000 (4.5%) showed an effect of 50% or more. The effect is printed as a negative number. Only a selection was taken, and strong results are over-represented in it overall.

Each compound was assayed against human ether-à-go-go-related gene (hERG) potassium channel (human, UniProt Q12809) (assay: primary screen, population patch clamp on CHO cells stably expressing hERG; higher = less effect of the substance).
Sequence of human ether-à-go-go-related gene (hERG) potassium channel (Q12809 whole entry, looked up): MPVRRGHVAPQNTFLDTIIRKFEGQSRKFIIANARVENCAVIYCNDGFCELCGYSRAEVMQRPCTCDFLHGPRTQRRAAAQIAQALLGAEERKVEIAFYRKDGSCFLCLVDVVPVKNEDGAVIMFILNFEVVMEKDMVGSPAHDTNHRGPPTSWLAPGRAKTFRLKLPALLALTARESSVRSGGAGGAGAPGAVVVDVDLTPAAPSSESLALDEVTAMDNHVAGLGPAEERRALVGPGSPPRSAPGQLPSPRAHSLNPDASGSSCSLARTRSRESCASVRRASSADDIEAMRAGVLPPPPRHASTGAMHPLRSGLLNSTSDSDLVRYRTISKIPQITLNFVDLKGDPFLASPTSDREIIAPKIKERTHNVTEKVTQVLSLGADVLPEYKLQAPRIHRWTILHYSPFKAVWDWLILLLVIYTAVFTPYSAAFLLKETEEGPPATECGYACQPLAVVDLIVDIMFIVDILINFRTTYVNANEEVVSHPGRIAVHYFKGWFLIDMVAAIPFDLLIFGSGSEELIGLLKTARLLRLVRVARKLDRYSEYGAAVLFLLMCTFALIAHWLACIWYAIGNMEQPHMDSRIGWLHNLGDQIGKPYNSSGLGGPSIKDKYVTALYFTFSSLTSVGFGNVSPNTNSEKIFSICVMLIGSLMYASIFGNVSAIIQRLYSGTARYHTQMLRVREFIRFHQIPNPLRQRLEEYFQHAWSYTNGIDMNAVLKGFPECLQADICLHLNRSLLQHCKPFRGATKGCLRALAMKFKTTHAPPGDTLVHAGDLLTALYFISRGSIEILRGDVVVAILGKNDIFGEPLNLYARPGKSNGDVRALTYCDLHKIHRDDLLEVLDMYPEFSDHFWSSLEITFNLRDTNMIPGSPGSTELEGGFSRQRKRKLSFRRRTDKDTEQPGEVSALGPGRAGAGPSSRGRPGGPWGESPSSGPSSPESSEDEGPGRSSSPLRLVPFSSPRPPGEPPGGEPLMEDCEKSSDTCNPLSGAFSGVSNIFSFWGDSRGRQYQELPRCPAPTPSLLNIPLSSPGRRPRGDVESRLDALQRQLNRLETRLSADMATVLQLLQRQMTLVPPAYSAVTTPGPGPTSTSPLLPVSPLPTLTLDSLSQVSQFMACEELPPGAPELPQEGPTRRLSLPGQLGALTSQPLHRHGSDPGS
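Also: peak tail current of the secondary pulse compared with the same well before compound.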

Compound	hERG current change (%, negative = inhibition) at 10uM [%]
c1ccc(C(c2nnnn2Cc2cccs2)N2CCN(C3CCCC3)CC2)cc1 (stereo not drawn)	-46.3
Cc1ccccc1C(=O)NC1CCN(Cc2nnnn2Cc2ccccc2)CC1	-47.8
COc1ccccc1CNC(=O)CCc1c(C)nc2cc(-c3ccccc3OC)nn2c1C	-11.5
O=C(CNC(=O)c1ccccc1)OCc1nnc(-c2ccc(Cl)cc2)o1	-10.4
CC(C)(C)c1ccc(C(=O)N2CCN(S(=O)(=O)c3ccc(Br)s3)CC2)cc1	1.21
O=C(COc1c(Br)cc(Br)cc1Br)N/N=C/c1ccco1	14.2
CCN1C(=O)/C(=C/C=C2/SCCN2C)SC1=S	4.78
COc1ccccc1/C=C1\SC(=S)N(NS(=O)(=O)c2ccccc2)C1=O	8.33
O=C(Nc1ccc(-c2csc(-c3ccccc3)n2)cc1)c1ccccc1	16.9
CCCCN1C(=O)/C(=C/c2ccc(N(C)C)cc2)C(=O)N(Cc2ccco2)C1=O	7.86
Cc1c(C(=O)Nc2nnc(C(F)(F)F)s2)oc2ccccc12	13.1
CCCCCn1c(SCC(=O)OCC)nc2cc(C(=O)N3CCC(C(N)=O)CC3)ccc2c1=O	-58.4
O=C(c1cnc2nc3ccccc3n2c1)c1cc(F)ccc1O	2.44
CN(Cc1ccccc1)Cc1c(O)ccc2ccccc12	7.65
O=C(OCC(=O)N1CCN(C(=O)c2ccco2)CC1)c1cc(-c2ccccc2)nc2ccccc12	-60.3
CC(C)Oc1ccc(C2CC(=O)N(c3ccccc3)C2=O)cc1 (stereo not drawn)	6.47
O=C(NNC(=O)c1ccc([N+](=O)[O-])cc1)c1ccc(Br)cc1	14.5
Cc1cc(C(C)(C)C)cc(C)c1C(=O)O	0.0126
Cc1ccsc1C(=O)C1CCCN(Cc2cnn(C(C)C)c2)C1 (stereo not drawn)	-56.4
COc1ccc(C2CC(c3cccs3)=NN2C(=O)CCC(=O)O)cc1 (stereo not drawn)	10.5
Cc1nn(-c2ccccn2)c2nc(-c3cccs3)cc(C(=O)NCc3ccco3)c12	-67.3

Compound	hERG current change (%, negative = inhibition) at 10uM [%]
CN1CCCN(c2ccc([N+](=O)[O-])nc2)CC1	2.45
COc1ccc(S(=O)(=O)N2CCN(c3ccc(C)cc3C)CC2)cc1OC	5.72
COC(=O)c1sccc1-n1cccc1C(=O)C(=O)N1CCCC1	14.3
Fc1cnc(N2CCOCC2)nc1N1CCc2ccccc21	-19.5
CCc1cccc(CC)c1NC(=O)c1cccc(S(=O)(=O)N2CCN(C)CC2)c1	-4.14
CCOc1ccc(CNCCN2CCCC2)cc1.O=C(O)C(=O)O	-63.9
CC(C)(C)c1ccc(C(=O)NNc2ccc(F)cc2F)cc1	9.96
CCN(C(=O)COC(=O)c1cc(-c2cccc3ccccc23)nc2ccccc12)C1CCS(=O)(=O)C1 (stereo not drawn)	-6.23
O=C(Cn1cnc([N+](=O)[O-])c1)Nc1ccccc1C(F)(F)F	-14.3
CCC(C)Sc1ccc([C@H]2N[C@@](C)(C(=O)OC)[C@H]3C(=O)N(CC)C(=O)[C@@H]23)cc1.O=C(O)C(F)(F)F (stereo partly drawn)	7.25
CC(C)CCn1c(=O)c2ccccc2n2c(CN(C)Cc3ccccc3)nnc12	-80.7
CC(C)/C=C/CN1CCN(CCCc2ccccc2)C(CCO)C1 (stereo not drawn)	-73.4
O=C(Nc1nc2ccccc2n1Cc1ccccc1)c1ccco1	20.2
O=C(NC1CCN(C(=S)NCc2ccco2)CC1)c1cccc(F)c1	-47.1
O=C(CCc1ccccc1)Nc1ccncc1	-56.8
CC(C)CC1NC(=O)N(Cc2nc3ccccc3s2)C1=O (stereo not drawn)	-32.5
COC(=O)c1ccc(NC(=O)C23CC4CC(C2)CC(n2cnc(Cl)n2)(C4)C3)cc1	-27.3
CCn1nc(C(=O)OCC(=O)NC(C)C)c2ccccc2c1=O	8.88
O=c1cc(CN2CCN(c3cccc(C(F)(F)F)c3)CC2)nc2sccn12	-46.3
Cc1cccc(-c2nnc(SCc3nc4ccccc4[nH]3)n2Cc2ccco2)c1	-48.8
O=C(c1ccco1)N1CCN(Cc2nc3cc(Cl)ccc3c(=O)[nH]2)CC1	-61.8

Compound	hERG current change (%, negative = inhibition) at 10uM [%]
CC(=O)OCCn1c(=O)c2cc3c(=O)n(CCOC(C)=O)c(=O)c3cc2c1=O	-4.39
Cc1ccc(Nc2nc3ccccc3c(=O)s2)cc1C	6.94
CCCOc1ccc(C(O)(CCN2CCCCC2)c2ccccc2OC)cc1.Cl (stereo not drawn)	-29.9
O=C(c1ccc(Br)cc1)c1cc([N+](=O)[O-])ccc1N1CCCCC1	-25.3
CN1CCN(C(=O)C2(NC(=O)NCc3ccccc3)CCCCC2)CC1	13.2
C/C(=N\Nc1nc(C(C)(C)C)cs1)c1ccccc1	16.4
O=[N+]([O-])c1ccc(Oc2ccc(Oc3ccc(C(F)(F)F)cn3)cc2)nc1	-1.44
Cc1nc(COc2ccc(C(=O)Nc3ccccc3N3CCOCC3)cc2)cs1	-49.1
O=C(Nc1cccc(C(=O)N2CCN(c3ccc(F)cc3)CC2)c1)c1ccccc1	-58.7
OCC1(Cc2cccc(Cl)c2)CCCN(Cc2cnn(-c3ccccc3)c2)C1 (stereo not drawn)	-54.7
COc1ccc(CNC(=O)C2CCN(C(=O)c3cccc(Cl)c3)CC2)cc1	-44.9
COc1ccccc1CN(C)C(=O)C(c1ccccc1)c1ccccc1	-2.32
CC(=O)c1cccc(NC(=O)c2ccc(-c3ccccc3[N+](=O)[O-])o2)c1	-17.4
CCCNc1c(NS(=O)(=O)c2c(F)c(F)c(F)c(F)c2F)c(=O)oc2ccccc12	-7.27
O=S1OCCN1c1ccccc1 (stereo not drawn)	10.4
O=C(c1ccc(Br)cc1)N1CCC2(CC1)NCCc1[nH]cnc12	-65.8
CCCCn1c(=N)n(CC(O)COc2ccc(C)cc2)c2ccccc21.Cl (stereo not drawn)	-81.8
O=C(c1ccc(CS(=O)c2cccc(Cl)c2)o1)N1CCOCC1 (stereo not drawn)	10.8
CC(=O)Nc1ccc(CN2CCCC(C(=O)c3cccc(C(F)(F)F)c3)C2)cc1 (stereo not drawn)	-20.7
N#Cc1nc(-c2ccco2)oc1NCCc1ccccc1	-5.59
CCC(CC)c1nnc(NC(=O)c2cccnc2SC)s1	15.4

Compound	hERG current change (%, negative = inhibition) at 10uM [%]
COc1ccc(/C=C/C(=O)N2CCCc3ccccc32)cc1	-16.8
Cc1cccc(NC(=O)C(=O)C2C(=O)Nc3ccccc32)c1 (stereo not drawn)	4.05
O=C(N/N=C/c1c(O)ccc2ccccc12)Nc1ccccc1	16.3
COCCCNCCOCCOc1ccccc1-c1ccccc1.O=C(O)C(=O)O	-29.4
O=C1/C(=C/c2ccncc2)N2CCC1CC2	2.32
Cl.c1ccc(-c2nc(NCc3ccco3)c3ccccc3n2)cc1	-33.4
O=C(Nc1ccc(N2CCCCC2)cc1)c1cc(S(=O)(=O)N2CCOCC2)ccc1F	-9.76
CC(C)OCCCn1c(=NC(=O)c2cccs2)c(C#N)cc2c(=O)n3ccccc3nc21	-77.6
COc1cccc(C(=O)C2CCCN(Cc3ccccn3)C2)c1 (stereo not drawn)	-26
O=[N+]([O-])c1ccccc1OCCCOc1cccc2cccnc12	-15.3
CCCCn1c(-c2ccco2)nc2ccccc2c1=O	-12.2
O=C(NCCCN1CCN(c2ccc(F)cc2)CC1)c1cccc(N2CCCC2=O)c1	-48.5
Cc1ccccc1CSc1nnc(-c2cccs2)n1Cc1ccco1	-41.7
COc1cc(C(=O)Nc2ccc(-c3nnc(-c4ccco4)o3)cc2)cc(OC)c1OC	-3.23
CSc1ncc(CN2CCCC(C(=O)c3cccc(Cl)c3)C2)cn1 (stereo not drawn)	-47.1
CCc1ccc(-c2nc3ccc(Br)cc3c(C(=O)O)c2C)s1	19.1
C/C(=N\NC(=O)c1ccc(Cl)c(Cl)c1)c1cccc(NC(=O)C(C)C)c1	1.91
O=C(C[n+]1cc(-c2ccc(F)cc2)n2c1CCC2)OCc1ccccc1.[Br-]	-11.9
NC(=O)C1CCN(CC(=O)Nc2ccccc2N2CCOCC2)CC1	3.15
CC(C)(C)CN1CCN(CC#Cc2ccccc2)CC1CCO (stereo not drawn)	0.803
COc1ccc(C(=O)N2CCOCC2)cc1S(=O)(=O)N1CCCc2ccccc21	-31.4
